Here are results for 40 compounds from PubChem BioAssay (NCATS).

Records with an inconclusive call do not appear. Values without a mark were called inactive. Active and inactive are the calls of the source. The call rests on the fitted dose curve; in most records, active means well fitted activation curve with a large enough effect; inconclusive means small, poorly fitted or top-dose-only effect; inactive means no such curve, though single readings can be large or run the other way.
Potency means the concentration at half of the fitted maximal effect.

Cellular tumor antigen p53 (Homo sapiens), sequence (P04637 whole entry, looked up): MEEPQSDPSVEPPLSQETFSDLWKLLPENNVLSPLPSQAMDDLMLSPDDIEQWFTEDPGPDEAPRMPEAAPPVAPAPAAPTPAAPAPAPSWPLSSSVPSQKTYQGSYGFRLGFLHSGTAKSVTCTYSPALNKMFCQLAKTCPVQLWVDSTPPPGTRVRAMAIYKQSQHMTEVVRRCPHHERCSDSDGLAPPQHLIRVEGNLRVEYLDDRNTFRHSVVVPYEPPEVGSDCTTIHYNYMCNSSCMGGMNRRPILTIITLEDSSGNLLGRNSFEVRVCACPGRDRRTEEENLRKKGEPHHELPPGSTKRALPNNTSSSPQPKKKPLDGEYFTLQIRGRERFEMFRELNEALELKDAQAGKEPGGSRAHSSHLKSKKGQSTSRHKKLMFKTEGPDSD

This experiment addresses Cellular tumor antigen p53 (Homo sapiens) (UniProt P04637). Kind of experiment: Primary qHTS for small molecule compounds that upregulate eGFP-tagged delta133p53alpha (in N-terminal) cells. (AID 2060322). Further: nearly all actives have a fitted effect of over 75% in size.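 On activation: series mostly up to about 56 µM; 0% = DMSO vehicle and 100% = reference activator.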 The note with it: NCI-H358 eGFP-delta133p53alpha fluorescence, 24 h; activation: stronger effect = higher value. The method, boiled down: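 NCI-H358 cells pre-induced 24 h with 10 ng/ml doxycycline for eGFP-delta133p53alpha, plated dox-free and exposed 24 h at 37C to titrated compounds. Fixed, Hoechst-stained; gated GFP peak intensity by laser scanning cytometry, normalized to DMSO (0%) and 57.5 uM 5-azacytidine (100%).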
(In general: In qHTS, concentration-response curves come from the screen itself.)
Regarding `CC(=C(CCOC(=O)C(C)C)SSC(CCOC(=O)C(C)C)=C(C)N(C=O)Cc1cnc(C)nc1N)N(C=O)Cc1cnc(C)nc1N`, the activation was -4.18%. In the case of `O=[N+]([O-])c1ccc(/C=N\O)o1`, the activation is 11.9%.

In the case of `CN(C)[C@@H]1C(=O)C(C(=O)NCN2CCCC2)=C(O)[C@@]2(O)C(=O)C3=C(O)c4c(O)cccc4[C@@](C)(O)C3C[C@@H]12` (stereo not given in full), the activation was -13%. With `Cc1cc(C(=O)N2Cc3cnn(C)c3Nc3ccccc32)ccc1CNC(=O)N1CCC[C@H]1C(=S)N1CCCN(C)CC1`, the activation is -0.893%. Same read-out and setting: as for `CN(C)c1cc(NC(=O)CNC(C)(C)C)c(O)c2c1C[C@@H]1C[C@H]3[C@H](N(C)C)C(=O)C(C(N)=O)=C(O)[C@@]3(O)C(=O)C1=C2O`, the figure is -7.92%; as for `COCC(=O)Nc1c(I)c(C(=O)NCC(O)CO)c(I)c(C(=O)N(C)CC(O)CO)c1I` (stereo not given), -4.18%.

As for `C[N+]1(CC2COC(c3ccccc3)(C3CCCCC3)O2)CCCCC1` (stereo not given), the activation was 10.9%. As for `Cc1ccc(N)cc1O`, the Potency is 28.2 µM (active). Regarding `O=C(O)CCC(=O)c1ccc(-c2ccccc2)cc1`, the activation is -11.9%.

`Cc1cccc(C)c1NC(=O)c1ccccc1C(=O)O`: the activation was 28.5%. On the same count and under the same terms, as for `C[n+]1ccccc1/C=N/O`, the figure is 15.3%; as for `CC[N+](CC)(CCNC(=O)C(=O)NCC[N+](CC)(CC)Cc1ccccc1Cl)Cc1ccccc1Cl`, -9.6%. For the compound `CC(CC(C#N)(c1ccccc1)C(C)C)N(C)C` (stereo not given), the activation was -0.837%. With `COc1cc(C)c(Cc2cnc(N)nc2N)cc1OC`, the activation was -6.69%. For the compound `Cn1cc(C=CC(=O)c2cccc(F)c2)cc1C=CC(=O)NO`, the Potency is 38.5 µM (active). With `CCCC(=O)O[C@]1(C(=O)CCl)[C@@H](C)C[C@H]2[C@@H]3CCC4=CC(=O)C=C[C@]4(C)[C@@]3(F)C(=O)C[C@@]21C`, the activation was -8.37%.

On to `CC(=O)c1cc2ccccc2s1`, for which the activation was 6.21%. Take `CN(C)CCN(Cc1ccsc1)c1ccccn1`: the activation was -27.6%. On to `O=C(O)Cn1c(=O)n(Cc2ccc(Br)cc2F)c(=O)c2ccc(Cl)cc21`, for which the activation was -5.08%. In the case of `CCN1CCCC1=O`, the activation is 10.7%. As for `O=C(NCC(O)CO)c1c(I)c(C(=O)NCC(O)CO)c(I)c(N(CCO)C(=O)CO)c1I` (stereo not given), the activation was -8.37%. As to `COc1ccc(C(=O)NCc2ccc(OCCN(C)C)cc2)cc1OC`, the activation is -28.8%. The same measure, in the same setting: as for `OCc1ccccn1`, the figure is 8.37%. Still for that read-out and setting: the same measure for `O=C(c1ccco1)N1CCNCC1`: -10.9%. `Nc1ccc(-c2ccc3ccccc3n2)cc1`: the activation was 29.5%. For `N[C@H](C(=O)O)c1ccc(O)cc1`, the activation is -13.4%. Regarding `NS(=O)(=O)c1cc2c(cc1C(F)(F)F)NC(Cc1ccccc1)NS2(=O)=O` (stereo not given), the activation is -6.69%. Consider `CCCC(CCC)(C(=O)OCC)C(=O)OCC`, for which the activation was -3.95%.

Take `CCOC(=O)[C@H](CCc1ccccc1)N[C@@H](C)C(=O)N1Cc2ccccc2C[C@H]1C(=O)O`: the activation is 17.6%. For the compound `CN1CC(=O)NC1=N`, the activation was -5.08%. For `Nc1nnnn1-c1ccccc1`, the activation is 29.9%. `O=C1c2ccccc2C(=O)c2c1ccc(O)c2O`: the activation was -14.2%. In the case of `CC[C@]1(O)C[C@H]2CN(CCC3=c4ccccc4=N[C]3[C@@](C(=O)OC)(c3cc4c(cc3OC)N(C)[C@H]3[C@@](O)(C(N)=O)[C@H](O)[C@]5(CC)C=CCN6CC[C@]43[C@@H]65)C2)C1`, the activation was 31.2%.

As for `OCCc1ccccc1`, the activation was 1.69%. The same measure, in the same setting: as for `CC[C@H](NC(=O)[C@H](C)NC)C(=O)N1C[C@@H](O)C[C@H]1Cc1c(-c2[nH]c3cc(F)ccc3c2C[C@H]2C[C@H](O)CN2C(=O)[C@H](CC)NC(=O)[C@H](C)NC)[nH]c2cc(F)ccc12`, the figure is 21.3%; as for `CN(CC=CC#CC(C)(C)C)Cc1cccc2ccccc12`, 36.7%; as for `CCC(=C(c1ccc(O)cc1)c1ccc(OCCNC)cc1)c1ccccc1`, 62.8%. As for `C[C@@H]1[C@H](C)CC[C@]2(C(=O)O)CC[C@]3(C)C(=CC[C@@H]4[C@@]5(C)CC[C@H](O)C(C)(C)[C@H]5CC[C@]43C)[C@@H]12`, the activation was -12.8%. Turning to `CCCCCCCCCCCCCC(=O)OC(C)C`, the activation is 14.1%.

With `CCN1/C(=C/C=C/c2sc3ccccc3[n+]2CC)Sc2ccccc21`, the Potency is 16.9 µM (active).
